± gives the standard deviation of the averaged measurements.

What all share (conditions): concentration: 10 µM; 24 h
Assay [1] deals with HCC1569. Nature of the assay: cell number relative to DMSO (% of DMSO); higher = more cells (less growth inhibition / toxicity). The essentials:
(§1)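 In 384-well plates holding 800 HCC1569 or TDF cells per well in RPMI with 10% FBS, compounds were tested at 10 µM for 24 h at 37 °C in triplicate. Fixation used 3.7% formaldehyde. Staining used a rabbit anti-H1.0 antibody with an AlexaFluor 647 secondary, plus DAPI. Each value, H1.0 nuclear intensity or cell number, is a median of replicates shown as percent of the plate control, and HCC1569 values were smoothed for positional effects.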

For assay [2], the system named is TDF. Described as above. The essentials:
as §1

The subject of assay [3] is TDF. Nature of the assay: H1.0 immunofluorescence intensity relative to DMSO (% of DMSO); higher = stronger H1.0 induction, active = 120 or more. The essentials:
as §1

Assay [4] has as its system HCC1569. Nature of the assay: H1.0 immunofluorescence intensity relative to DMSO (% of DMSO); higher = stronger H1.0 induction, active = 140 or more. An outline of the steps: as §1
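Wherever H1.0 immunofluorescence intensity relative to DMSO is given: TDF is a line of transformed human dermal fibroblasts of mesenchymal origin.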
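Wherever cell number relative to DMSO is given: TDF denotes transformed human dermal fibroblasts of mesenchymal origin.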

Turning to `CC(C)c1cc(C(C)C)c(-c2csc(N(CCN(C)C)Cc3cccnc3)n2)c(C(C)C)c1`, the cell number was found to be 50.7 in the assay on HCC1569 [1] and 55.2 in the assay on TDF [2]. The H1.0 immunofluorescence intensity with TDF [3] and with HCC1569 [4] was 146 (active) each time.

Consider `CCN(CC)CCNC(=O)c1cc(Cl)c(N)cc1OC.Cl` [Metoclopramide hydrochloride], for which the results for the cell number in the assay on HCC1569 [1] and with TDF [2] were 107 and 106, respectively. Also, the H1.0 immunofluorescence intensity in the assay with TDF [3] is 94.3 (inactive); in the assay on HCC1569 [4], 87.4 (inactive).

`CC(C)c1cccc(C(C)C)c1N1C(=O)c2ccc(O)cc2C1=O`: the cell number in the assay with HCC1569 [1] is 60.4; in the assay with TDF [2] it was 59.5. Also, the H1.0 immunofluorescence intensity with TDF [3] is 119 (inactive); in the assay with HCC1569 [4], 162 (active).

Turning to `CNC(=O)C1OC(n2cnc3c(N)ncnc32)C(O)C1O` (centres undefined) [5'-N-Methyl carboxamidoadenosine], the cell number in the assay with HCC1569 [1] and in the assay with TDF [2] was 110 in each case. The figures for the H1.0 immunofluorescence intensity in the assay on TDF [3] and with HCC1569 [4] were 104 (inactive) and 98.9 (inactive), respectively.

`CCCCCCCC(=O)c1c(O)cc(O)cc1CC(=O)OCC` [ethyl (3,5-dihydroxy-2-octanoylphenyl)acetate]: the cell number in the assay on HCC1569 [1] came to 104; in the assay with TDF [2], 106. The H1.0 immunofluorescence intensity in the assay with TDF [3] is 96.7 (inactive); with HCC1569 [4], 121 (inactive).

Take `O=c1[nH]c2cc(Cl)ccc2c(O)c1-c1cccc(Oc2ccccc2)c1`: the cell number in the assay with HCC1569 [1] turned out to be 108; with TDF [2], 94.2. In addition, the results for the H1.0 immunofluorescence intensity in the assay with TDF [3] and with HCC1569 [4] were 91.7 (inactive) and 88.2 (inactive), respectively.

On to `CC(=O)OCC1OC([S-])C(OC(C)=O)C(OC(C)=O)C1OC(C)=O.CCP(CC)CC.[Au+]` (centres undefined) [Auranofin], for which the cell number is 38 with HCC1569 [1] and 15.4 in the assay with TDF [2]. Besides, the H1.0 immunofluorescence intensity was 155 (active) in the assay on TDF [3] and 146 (active) with HCC1569 [4].

On to `O=C(NCc1ccc2c(c1)OCO2)c1c(Cl)cccc1Cl` [N-(1,3-benzodioxol-5-ylmethyl)-2,6-dichlorobenzamide], for which the cell number in the assay on HCC1569 [1] is 97.3; with TDF [2], 103. Further, the H1.0 immunofluorescence intensity with TDF [3] was 97 (inactive); in the assay with HCC1569 [4], 105 (inactive).

As for `CC(OC(=O)c1ccc(F)cc1F)C(=O)N(C)C1CCS(=O)(=O)C1` (centres undefined) [Cdk2/9 Inhibitor], the cell number was 48.9 with HCC1569 [1] and 29.1 in the assay on TDF [2]. The figures for the H1.0 immunofluorescence intensity in the assay on TDF [3] and in the assay with HCC1569 [4] were 110 (inactive) and 139 (inactive), respectively.

As to `CCN(CC)CCOc1ccc(C(=C(Cl)c2ccccc2)c2ccccc2)cc1` [Clomiphene], the cell number in the assay with HCC1569 [1] came out at 99.9; with TDF [2], 88.3. The H1.0 immunofluorescence intensity is 98 (inactive) with TDF [3] and 116 (inactive) in the assay on HCC1569 [4].

For `CC(=O)C(C)=NO` [2,3-Butanedione monoxime], the cell number is 100 with HCC1569 [1] and 95.2 in the assay on TDF [2]. The H1.0 immunofluorescence intensity in the assay with TDF [3] was 106 (inactive); with HCC1569 [4] it was 115 (inactive).

For `COc1ccc2c(OC)c3ccoc3nc2c1OC` [Skimmianine], the cell number stood at 100 with HCC1569 [1] and 98.2 in the assay on TDF [2]. For the same compound, the H1.0 immunofluorescence intensity in the assay on TDF [3] was 99.1 (inactive); in the assay on HCC1569 [4], 96.2 (inactive).

In the case of `CCOC(=O)c1ncn2c1CN(C)C(=O)c1cc(F)ccc1-2` [Flumazenil], the cell number in the assay with HCC1569 [1] came to 104 ± 7.3; in the assay with TDF [2], 97.3 ± 3.1. In addition, the figures for the H1.0 immunofluorescence intensity in the assay with TDF [3] and in the assay with HCC1569 [4] were 98.2 (inactive) and 93.6 (inactive), respectively.

With `Cl.NNc1nncc2ccccc12` [Hydralazine hydrochloride], the results for the cell number in the assay with HCC1569 [1] and in the assay on TDF [2] were 101 and 107, respectively. Moreover, the H1.0 immunofluorescence intensity was 93.2 (inactive) in the assay with TDF [3] and 92 (inactive) in the assay with HCC1569 [4].

With `O=C(O)CCCC=CCC=CC=CC(O)CC=CCCCCCO` (centres undefined), the cell number with HCC1569 [1] came to 101; in the assay on TDF [2], 92.6. For the same compound, the H1.0 immunofluorescence intensity was 98.3 (inactive) with TDF [3] and 101 (inactive) with HCC1569 [4].

Turning to `CNc1ncnc2c1ncn2C1OC(CO)C(O)C1O` (centres undefined) [N6-Methyladenosine], the cell number worked out at 95.6 in the assay with HCC1569 [1] and 106 with TDF [2]. The H1.0 immunofluorescence intensity is 93.9 (inactive) in the assay with TDF [3] and 110 (inactive) with HCC1569 [4].

Regarding `CNC1CC2OC(C)(C1OC)n1c3ccccc3c3c4c(c5c6ccccc6n2c5c31)C(=O)NC4O` (centres undefined), the cell number in the assay with HCC1569 [1] was found to be 20.4; with TDF [2], 8.22. Also, the H1.0 immunofluorescence intensity was 139 (active) in the assay with TDF [3] and 121 (inactive) with HCC1569 [4].

As for `COc1cc(C(C)=O)cc(-c2cc(C(C)=O)cc(OC)c2O)c1O`, the cell number in the assay on HCC1569 [1] was determined as 100; in the assay on TDF [2], 110. In addition, the values for the H1.0 immunofluorescence intensity in the assay on TDF [3] and with HCC1569 [4] were 93.8 (inactive) and 100 (inactive), respectively.

On to `COc1ccc(C2CC(c3ccccc3)=NN2c2ccc(S(N)(=O)=O)cc2)cc1` (centres undefined), for which the cell number with HCC1569 [1] was 95.8; with TDF [2], 97.9. Further, the results for the H1.0 immunofluorescence intensity with TDF [3] and in the assay on HCC1569 [4] were 91.3 (inactive) and 114 (inactive), respectively.

As to `CCOC(OCC)P(=O)(O)CCCNCc1ccc(Cl)c(Cl)c1`, the figures for the cell number in the assay on HCC1569 [1] and in the assay with TDF [2] were 108 and 95.6, respectively. The H1.0 immunofluorescence intensity in the assay with TDF [3] was 98.3 (inactive); in the assay on HCC1569 [4], 102 (inactive).

Consider `COC(=O)C1=COC(C)C2CN3CCc4c([nH]c5ccccc45)C3CC12` (centres undefined) [Teterahydroalstonine], for which the results for the cell number in the assay with HCC1569 [1] and with TDF [2] were 102 and 104, respectively. Besides, the results for the H1.0 immunofluorescence intensity with TDF [3] and in the assay on HCC1569 [4] were 98.8 (inactive) and 88 (inactive), respectively.

As to `CCN(CC)CCCCNc1ncc2cc(-c3c(Cl)cccc3Cl)c(NC(=O)NC(C)(C)C)nc2n1`, the figures for the cell number with HCC1569 [1] and in the assay on TDF [2] were 63.1 and 84.5, respectively. Moreover, the values for the H1.0 immunofluorescence intensity in the assay on TDF [3] and with HCC1569 [4] were 104 (inactive) and 115 (inactive), respectively.

`COC1C=CC=C(C)C(=O)NC2=CC(=O)C=C(C2=O)C(OC)C(C)CC(OC)C(OC)C(C)C=C(C)C1OC(N)=O` (centres undefined) [Herbimycin A, Streptomyces sp.]: the cell number in the assay with HCC1569 [1] was 62.4; with TDF [2] it was 54.7. For the same compound, the figures for the H1.0 immunofluorescence intensity in the assay on TDF [3] and in the assay with HCC1569 [4] were 88.3 (inactive) and 180 (active), respectively.

In the case of `O=C1c2c(O)ccc(O)c2C(=O)c2c(NCCNCCO)ccc(NCCNCCO)c21` [Mitoxantrone], the cell number in the assay on HCC1569 [1] was determined as 53.2 ± 8.2; in the assay on TDF [2], 3.71 ± 2.7. Besides, the H1.0 immunofluorescence intensity in the assay on TDF [3] was 2090 (active); with HCC1569 [4], 120 (inactive).

In the case of `O=c1cc(-c2ccc(O)cc2)oc2cc(O)cc(O)c12` [Apigenin], the cell number in the assay with HCC1569 [1] was 93.5 ± 3; in the assay with TDF [2], 104 ± 3.7. Further, the H1.0 immunofluorescence intensity was 89.2 (inactive) with TDF [3] and 99.9 (inactive) in the assay on HCC1569 [4].

In the case of `CCCCCCCCCCCCCCCCCCOCC(COP(=O)([O-])OCC[N+](C)(C)C)OC` (centres undefined) [1-Octadecyl-2-methylglycero-3 PC], the values for the cell number in the assay with HCC1569 [1] and with TDF [2] were 105 and 100, respectively. The H1.0 immunofluorescence intensity in the assay with TDF [3] was 96.6 (inactive); with HCC1569 [4] it was 101 (inactive).

The values above are taken from the supplement of paper PMC7156485.
